{
  "source": "PubChem BioAssay",
  "note": "The source made the active and inactive calls.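 How the source made its calls, unless noted: active means calcium signal rise above buffer-control mean plus 5 SD in both duplicates, and also a hit in the primary screen; inactive means the rest.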",
  "data": [
    {"molecular_target": "Short transient receptor potential channel 6 (Mus musculus) (UniProt Q61143)", "sequence (Q61143 whole entry, looked up)": "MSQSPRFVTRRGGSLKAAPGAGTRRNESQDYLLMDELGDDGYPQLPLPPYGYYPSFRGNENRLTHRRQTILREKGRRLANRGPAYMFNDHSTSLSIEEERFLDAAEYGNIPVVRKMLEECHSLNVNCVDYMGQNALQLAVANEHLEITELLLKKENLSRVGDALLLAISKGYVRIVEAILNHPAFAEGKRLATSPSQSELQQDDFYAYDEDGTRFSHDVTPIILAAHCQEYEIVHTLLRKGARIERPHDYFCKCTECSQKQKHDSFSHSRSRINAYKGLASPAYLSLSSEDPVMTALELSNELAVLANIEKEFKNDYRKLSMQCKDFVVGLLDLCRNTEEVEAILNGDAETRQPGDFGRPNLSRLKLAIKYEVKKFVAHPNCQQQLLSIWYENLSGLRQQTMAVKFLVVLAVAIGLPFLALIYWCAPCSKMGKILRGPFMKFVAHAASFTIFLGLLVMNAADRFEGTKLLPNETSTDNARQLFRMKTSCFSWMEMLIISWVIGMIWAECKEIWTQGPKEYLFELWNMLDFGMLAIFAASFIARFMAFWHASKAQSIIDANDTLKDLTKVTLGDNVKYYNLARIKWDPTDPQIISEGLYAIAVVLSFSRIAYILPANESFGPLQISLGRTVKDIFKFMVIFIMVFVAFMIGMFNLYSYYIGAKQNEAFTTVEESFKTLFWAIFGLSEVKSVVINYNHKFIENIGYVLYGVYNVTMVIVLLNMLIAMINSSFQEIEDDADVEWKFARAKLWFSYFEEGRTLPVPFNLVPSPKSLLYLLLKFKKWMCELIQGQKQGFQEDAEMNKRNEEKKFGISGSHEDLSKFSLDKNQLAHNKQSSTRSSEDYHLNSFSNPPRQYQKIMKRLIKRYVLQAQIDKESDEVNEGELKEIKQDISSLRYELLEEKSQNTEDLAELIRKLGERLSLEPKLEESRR", "test": "positive modulators of mouse TRPC6 channel – HEK293 cells, membrane potential dye, duplicate, selectivity assay for TRPC4 potentiator project, confirmation (AID 434952;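 active means compound raising the membrane signal above positive-control mean plus 3 SD in both repeats, and a primary screen hit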)", "settings": "HEK293 TRPC6, membrane potential dye fluorescence, at 10 µM, maximal acetylcholine added after compound; active compounds read high", "values": [
      {"smiles": "COc1ccc(-n2nc(C(=O)NCC(=O)NCCCN3CC(C)CC(C)C3)c3ccccc3c2=O)cc1Cl", "note": "(stereo not given)", "outcome": "inactive"},
      {"smiles": "Cc1cc(OCC(=O)N(C(C)C)C(C)C)cc(C)c1Br", "outcome": "inactive"},
      {"smiles": "CCCCCCn1c(N2CCN(c3ccccc3)CC2)nc2c1c(=O)n(C)c(=O)n2C", "outcome": "inactive"},
      {"smiles": "CCC(=O)NC(C)C(c1cccs1)N1CCN(c2ccccc2)CC1", "note": "(stereo not given)", "outcome": "inactive"},
      {"smiles": "Cc1ccc(-c2nnc(N3CCC(C)CC3)c3ccccc23)cc1C", "outcome": "inactive"},
      {"smiles": "Cc1cc(C(C)(C)C)c(O)c(C)c1CC1=NCCN1", "outcome": "inactive"},
      {"smiles": "Cc1sc2ncnc(NCC(c3ccccc3)N(C)C)c2c1C", "note": "(stereo not given)", "outcome": "inactive"},
      {"smiles": "O=C(NCc1ccccc1)C1=C[C@H](c2ccc(Br)cc2)C[C@H](OCc2ccc(CO)cc2)O1", "outcome": "inactive"},
      {"smiles": "O=C(Nc1ccccc1)C1=C[C@H](C2CCCCC2)C[C@H](OCc2ccc(CO)cc2)O1", "outcome": "inactive"},
      {"smiles": "Cc1ccc(S(=O)(=O)N2CCC(N3CCN(C)CC3)CC2)cc1Cl", "outcome": "inactive"},
      {"smiles": "Cc1cc(OCC(=O)NC2CCCCC2)ccc1Cl", "outcome": "inactive"},
      {"smiles": "O=[N+]([O-])c1ccc(/C=N/Nc2nc(N3CCCCC3)nc(N3CCCCC3)n2)o1", "outcome": "inactive"},
      {"smiles": "Cc1cccc(/C=N/NC(=O)c2cccc(Cl)c2)n1", "outcome": "inactive"},
      {"smiles": "S=C(NCCc1ccccn1)NC1CCCCC1", "outcome": "inactive"},
      {"smiles": "Cc1cccc(Cc2c(C)nc3c(C(=O)NCc4ccco4)cnn3c2C)c1", "outcome": "inactive"},
      {"smiles": "Cc1ccc(Cn2c(=N)c(C(=O)NC3CCCC3)cc3c(=O)n4ccccc4nc32)cc1", "outcome": "inactive"},
      {"smiles": "COC(=O)[C@@]12CCCCN1[C@H](c1ccc(-c3cccc(Cl)c3)c(OC)c1)[C@H]1C(=O)N(C)C(=O)[C@H]12", "outcome": "inactive"},
      {"smiles": "CC1=C(C(=O)NCc2ccccc2)C(c2cc(Br)cc(Br)c2OC(C)C)NC(=O)N1", "note": "(stereo not given)", "outcome": "inactive"},
      {"smiles": "CC1Cc2ccccc2N1C(=O)CSc1nc2c(c(=O)n(C)c(=O)n2C)n1Cc1ccc(F)cc1", "note": "(stereo not given)", "outcome": "inactive"},
      {"smiles": "CCN1CCN(c2ccc(S(=O)(=O)N3CCOCC3)cc2NC(=O)c2ccccc2OC(F)F)CC1", "outcome": "inactive"},
      {"smiles": "O=C1C(Cl)=C(Nc2cccc(O)c2)C(=O)N1Cc1ccccc1", "outcome": "inactive"},
      {"smiles": "O=C(NCc1ccccc1)C1=C[C@H](c2ccc(C(F)(F)F)cc2)C[C@H](OCc2ccc(CO)cc2)O1", "outcome": "inactive"},
      {"smiles": "COc1ccc(C)c(NC(=O)NCCc2cnc[nH]2)c1", "outcome": "inactive"},
      {"smiles": "CN(C)CCNc1ccc(Cl)cc1[N+](=O)[O-]", "outcome": "inactive"},
      {"smiles": "CCn1c(O)c(N=NC(=O)c2cccc(S(=O)(=O)N3CCCCC3)c2)c2ccccc21", "outcome": "inactive"},
      {"smiles": "Cc1onc(-c2ccccc2)c1C(=O)NNC(=S)NC(=O)c1ccc2c(c1)OCO2", "outcome": "inactive"},
      {"smiles": "COc1ccc(Cl)cc1C(=O)NCCN(C)C", "outcome": "inactive"},
      {"smiles": "O=C1NCN(c2ccccc2)C12CCN(CCCC(c1ccc(F)cc1)c1ccc(F)cc1)CC2", "outcome": "inactive"},
      {"smiles": "Cc1ccc(/C=N/NC(=O)NC2CCCCC2)o1", "outcome": "inactive"},
      {"smiles": "O=C(Nc1cccc(Cl)c1)c1cnn2cccnc12", "outcome": "inactive"},
      {"smiles": "COc1c(C)cc(C(=O)C2CCCN(Cc3cccc4nccnc34)C2)cc1C", "note": "(stereo not given)", "outcome": "inactive"},
      {"smiles": "O=C(c1cccc([N+](=O)[O-])c1)N1CCCC(C(=O)N2CCCCCC2)C1", "note": "(stereo not given)", "outcome": "inactive"},
      {"smiles": "CCOc1ccc(-n2c(SCC(=O)O)nc3sc4c(c3c2=O)CCCC4)cc1", "outcome": "inactive"},
      {"smiles": "Cc1cc(-c2ccc(C)c(S(=O)(=O)N3CCN(C(=O)c4ccco4)CC3)c2)on1", "outcome": "inactive"},
      {"smiles": "O=C(NC1CCN(Cc2ccccc2)CC1)C12CC3CC(CC(C3)C1)C2", "outcome": "inactive"},
      {"smiles": "Cc1cccc(/C=N/NC(=O)c2cc(Br)ccc2O)n1", "outcome": "inactive"},
      {"smiles": "C1CCN(c2nc(N3CCCC3)nc(N3CCNCC3)n2)C1", "outcome": "inactive"},
      {"smiles": "CNc1nc(N2CCc3ccccc32)ncc1F", "outcome": "inactive"},
      {"smiles": "Cc1cccc(Cn2c(N3CCN(c4ccccc4)CC3)nc3c2c(=O)n(C)c(=O)n3C)c1", "outcome": "inactive"},
      {"smiles": "O=C(Nc1cccc(Cl)c1)N1CCN(C/C=C/c2ccccc2)CC1", "outcome": "inactive"}
    ]},
    {"molecular_target": "Short transient receptor potential channel 4 (Mus musculus) (UniProt Q9QUQ5)", "test": "calcium flux activators in TRPC4/5HT1a cells, counter-screen for TRPC4 activator project, cell-based, second counter screen, HEK293 TRPC4/5HT1a, Fluo-4 (AID 434977);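 on activation: plate controls were assay buffer for no effect and maximal serotonin response for full effect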", "settings": "Fluo-4 calcium flux, at 10 µM; active compounds read high", "values": [
      {"smiles": "COc1ccc(-n2nc(C(=O)NCC(=O)NCCCN3CC(C)CC(C)C3)c3ccccc3c2=O)cc1Cl", "note": "(stereo not given)", "activation": "12.2% (active)"},
      {"smiles": "Cc1cc(OCC(=O)N(C(C)C)C(C)C)cc(C)c1Br", "outcome": "inactive"},
      {"smiles": "CCCCCCn1c(N2CCN(c3ccccc3)CC2)nc2c1c(=O)n(C)c(=O)n2C", "outcome": "inactive"},
      {"smiles": "CCC(=O)NC(C)C(c1cccs1)N1CCN(c2ccccc2)CC1", "note": "(stereo not given)", "outcome": "inactive"},
      {"smiles": "Cc1ccc(-c2nnc(N3CCC(C)CC3)c3ccccc23)cc1C", "outcome": "inactive"},
      {"smiles": "Cc1cc(C(C)(C)C)c(O)c(C)c1CC1=NCCN1", "outcome": "inactive"},
      {"smiles": "Cc1sc2ncnc(NCC(c3ccccc3)N(C)C)c2c1C", "note": "(stereo not given)", "activation": "49% (active)"},
      {"smiles": "O=C(NCc1ccccc1)C1=C[C@H](c2ccc(Br)cc2)C[C@H](OCc2ccc(CO)cc2)O1", "outcome": "inactive"},
      {"smiles": "O=C(Nc1ccccc1)C1=C[C@H](C2CCCCC2)C[C@H](OCc2ccc(CO)cc2)O1", "outcome": "inactive"},
      {"smiles": "Cc1ccc(S(=O)(=O)N2CCC(N3CCN(C)CC3)CC2)cc1Cl", "outcome": "inactive"},
      {"smiles": "Cc1cc(OCC(=O)NC2CCCCC2)ccc1Cl", "outcome": "inactive"},
      {"smiles": "O=[N+]([O-])c1ccc(/C=N/Nc2nc(N3CCCCC3)nc(N3CCCCC3)n2)o1", "outcome": "inactive"},
      {"smiles": "Cc1cccc(/C=N/NC(=O)c2cccc(Cl)c2)n1", "outcome": "inactive"},
      {"smiles": "S=C(NCCc1ccccn1)NC1CCCCC1", "activation": "28.1% (active)"},
      {"smiles": "Cc1cccc(Cc2c(C)nc3c(C(=O)NCc4ccco4)cnn3c2C)c1", "outcome": "inactive"},
      {"smiles": "Cc1ccc(Cn2c(=N)c(C(=O)NC3CCCC3)cc3c(=O)n4ccccc4nc32)cc1", "outcome": "inactive"},
      {"smiles": "COC(=O)[C@@]12CCCCN1[C@H](c1ccc(-c3cccc(Cl)c3)c(OC)c1)[C@H]1C(=O)N(C)C(=O)[C@H]12", "outcome": "inactive"},
      {"smiles": "CC1=C(C(=O)NCc2ccccc2)C(c2cc(Br)cc(Br)c2OC(C)C)NC(=O)N1", "note": "(stereo not given)", "outcome": "inactive"},
      {"smiles": "CC1Cc2ccccc2N1C(=O)CSc1nc2c(c(=O)n(C)c(=O)n2C)n1Cc1ccc(F)cc1", "note": "(stereo not given)", "outcome": "inactive"},
      {"smiles": "CCN1CCN(c2ccc(S(=O)(=O)N3CCOCC3)cc2NC(=O)c2ccccc2OC(F)F)CC1", "activation": "77.8% (active)"},
      {"smiles": "O=C1C(Cl)=C(Nc2cccc(O)c2)C(=O)N1Cc1ccccc1", "outcome": "inactive"},
      {"smiles": "O=C(NCc1ccccc1)C1=C[C@H](c2ccc(C(F)(F)F)cc2)C[C@H](OCc2ccc(CO)cc2)O1", "outcome": "inactive"},
      {"smiles": "COc1ccc(C)c(NC(=O)NCCc2cnc[nH]2)c1", "activation": "56.4% (active)"},
      {"smiles": "CN(C)CCNc1ccc(Cl)cc1[N+](=O)[O-]", "outcome": "inactive"},
      {"smiles": "CCn1c(O)c(N=NC(=O)c2cccc(S(=O)(=O)N3CCCCC3)c2)c2ccccc21", "outcome": "inactive"},
      {"smiles": "Cc1onc(-c2ccccc2)c1C(=O)NNC(=S)NC(=O)c1ccc2c(c1)OCO2", "activation": "56.5% (active)"},
      {"smiles": "COc1ccc(Cl)cc1C(=O)NCCN(C)C", "outcome": "inactive"},
      {"smiles": "O=C1NCN(c2ccccc2)C12CCN(CCCC(c1ccc(F)cc1)c1ccc(F)cc1)CC2", "outcome": "inactive"},
      {"smiles": "Cc1ccc(/C=N/NC(=O)NC2CCCCC2)o1", "outcome": "inactive"},
      {"smiles": "O=C(Nc1cccc(Cl)c1)c1cnn2cccnc12", "outcome": "inactive"},
      {"smiles": "COc1c(C)cc(C(=O)C2CCCN(Cc3cccc4nccnc34)C2)cc1C", "note": "(stereo not given)", "activation": "37.7% (active)"},
      {"smiles": "O=C(c1cccc([N+](=O)[O-])c1)N1CCCC(C(=O)N2CCCCCC2)C1", "note": "(stereo not given)", "outcome": "inactive"},
      {"smiles": "CCOc1ccc(-n2c(SCC(=O)O)nc3sc4c(c3c2=O)CCCC4)cc1", "outcome": "inactive"},
      {"smiles": "Cc1cc(-c2ccc(C)c(S(=O)(=O)N3CCN(C(=O)c4ccco4)CC3)c2)on1", "outcome": "inactive"},
      {"smiles": "O=C(NC1CCN(Cc2ccccc2)CC1)C12CC3CC(CC(C3)C1)C2", "activation": "61.6% (active)"},
      {"smiles": "Cc1cccc(/C=N/NC(=O)c2cc(Br)ccc2O)n1", "outcome": "inactive"},
      {"smiles": "C1CCN(c2nc(N3CCCC3)nc(N3CCNCC3)n2)C1", "outcome": "inactive"},
      {"smiles": "CNc1nc(N2CCc3ccccc32)ncc1F", "outcome": "inactive"},
      {"smiles": "Cc1cccc(Cn2c(N3CCN(c4ccccc4)CC3)nc3c2c(=O)n(C)c(=O)n3C)c1", "outcome": "inactive"},
      {"smiles": "O=C(Nc1cccc(Cl)c1)N1CCN(C/C=C/c2ccccc2)CC1", "outcome": "inactive"}
    ]}
  ]
}
